Laboratory results taken from the supplement of paper PMC6279402.
Structures can show the parent of a compound that is named as a salt. ± gives the standard deviation of the averaged measurements.

Test system: A549
Assay: relative viability (normalised to negative control = 1, bortezomib = 0) (fraction); higher = less cytotoxic
Conditions: inflammatory serum-free RHB-A with cytokines + LPS, 5 d + 24 h CellTiter-Blue
[1] = compound 30 nM, GSK126 pretreatment: 5 uM GSK126
[2] = compound 30 nM, GSK126 pretreatment: none (vehicle)
[3] = compound 300 nM, GSK126 pretreatment: 5 uM GSK126
[4] = compound 300 nM, GSK126 pretreatment: none (vehicle)

| SMILES | relative viability [1] | relative viability [2] | relative viability [3] | relative viability [4] |
| --- | --- | --- | --- | --- |
| NC1(c2ccc(-c3nc4ccn5c(=O)[nH]nc5c4cc3-c3ccccc3)cc2)CCC1 | 0.679 ± 0.074 | 0.691 ± 0.063 | 0.387 ± 0.011 | 0.522 ± 0.067 |
| CC(C)(C)c1cc(NC(=O)Nc2ccc(-c3cn4c(n3)sc3cc(OCCN5CCOCC5)ccc34)cc2)no1 | 0.952 ± 0.016 | 0.898 ± 0.068 | 1.05 ± 0.087 | 1 ± 0.031 |
| COc1cc2c(N3CCN(C(=O)Nc4ccc(OC(C)C)cc4)CC3)ncnc2cc1OCCCN1CCCCC1 [Tandutinib (MLN518)] | 0.74 ± 0.03 | 0.735 ± 0.071 | 0.829 ± 0.075 | 0.862 ± 0.1 |
| COc1cc2/c(=N/c3ccc(Br)cc3F)nc[nH]c2cc1OCC1CCN(C)CC1 [Vandetanib] | 0.923 ± 0.1 | 0.924 ± 0.083 | 0.742 ± 0.12 | 0.705 ± 0.044 |
| Cc1cnc(-c2cnc(NCCNc3ccc(C#N)cn3)nc2-c2ccc(Cl)cc2Cl)[nH]1 | 0.847 ± 0.064 | 0.834 ± 0.016 | 0.788 ± 0.059 | 0.732 ± 0.097 |
| CC(C)C[C@H](NC(=O)[C@H](CCc1ccccc1)NC(=O)CN1CCOCC1)C(=O)N[C@@H](Cc1ccccc1)C(=O)N[C@@H](CC(C)C)C(=O)[C@@]1(C)CO1 [Carfilzomib] | -0.00043 ± 0.0042 | 0.0294 ± 0.0064 | -0.00389 ± 0.00043 | -0.00499 ± 0.0011 |
| CC(=O)O[C@]1(C(C)=O)CC[C@H]2[C@@H]3C=C(C)C4=CC(=O)CC[C@]4(C)[C@H]3CC[C@@]21C [Megestrol acetate] | 1.35 ± 0.04 | 1.21 ± 0.14 | 1.48 ± 0.078 | 1.55 ± 0.085 |
| Cc1cc(Nc2cc(CN3CCOCC3)c3nc(C)c(Cc4ccc(Cl)cc4F)n3n2)n[nH]1 | 0.974 ± 0.13 | 0.988 ± 0.062 | 1.24 ± 0.078 | 1.23 ± 0.03 |
| Cc1ccc(S(=O)(=O)Nc2nc3ccccc3nc2Nc2ccc3nsnc3c2)cc1 | 0.8 ± 0.092 | 0.774 ± 0.06 | 0.748 ± 0.14 | 0.842 ± 0.06 |
| CN1CCN(CCOc2cc(OC3CCOCC3)c3c(Nc4c(Cl)ccc5c4OCO5)ncnc3c2)CC1 [AZD0530(Saracatinib)] | 0.831 ± 0.073 | 0.827 ± 0.071 | 0.746 ± 0.057 | 0.914 ± 0.038 |
| Cc1cnc(NC(=O)Nc2cc(Br)c(C)cc2OC[C@@H]2CNCCO2)cn1 | 0.539 ± 0.03 | 0.607 ± 0.081 | 0.414 ± 0.05 | 0.338 ± 0.028 |
| CNC(=O)c1cc(Oc2ccc(NC(=O)Nc3ccc(Cl)c(C(F)(F)F)c3)cc2)ccn1 [Sorafenib tosylate; Sorafenib; Sorafenib Tosylate] | 1.12 ± 0.089 | 1.04 ± 0.039 | 1.12 ± 0.18 | 1.1 ± 0.1 |
| CN(Cc1cnc2nc(N)nc(N)c2n1)c1ccc(C(=O)N[C@@H](CCC(=O)O)C(=O)O)cc1 [Methotrexate hydrate; Methotrexate] | 0.813 ± 0.055 | 0.84 ± 0.052 | 0.797 ± 0.17 | 0.947 ± 0.086 |
| COC(=O)c1ccc2c(C(=Nc3ccc(N(C)C(=O)CN4CCN(C)CC4)cc3)c3ccccc3)c(O)[nH]c2c1 [BIBF1120(Vargatef)] | 0.825 ± 0.044 | 0.812 ± 0.16 | 0.844 ± 0.13 | 1.01 ± 0.18 |
| O=C(NOCC1CC1)c1ccc(F)c(F)c1Nc1ccc(I)cc1Cl | 0.441 ± 0.038 | 0.55 ± 0.088 | 0.256 ± 0.014 | 0.312 ± 0.033 |
| Cn1cc(-c2ccc3nnc(Sc4ccc5ncccc5c4)n3n2)cn1 | 0.807 ± 0.056 | 0.846 ± 0.079 | 0.859 ± 0.033 | 0.903 ± 0.02 |
| COc1cc2nccc(Oc3ccc(NC(=O)Nc4ccc(F)cc4F)c(F)c3)c2cc1OC | 0.86 ± 0.097 | 0.832 ± 0.051 | 0.916 ± 0.12 | 1.01 ± 0.075 |
| N#CC1(c2ccc(NC(=O)c3cccnc3NCc3ccncc3)cc2)CCCC1 [Apatinib (YN968D1)] | 0.83 ± 0.072 | 0.853 ± 0.054 | 0.936 ± 0.085 | 0.9943 ± 0.005 |
| C[C@@H]1CN(CC(=O)Nc2ccc3c(c2)Cc2cccc(-c4cc(=O)cc(N5CCOCC5)o4)c2S3)C[C@H](C)O1 | 0.816 ± 0.029 | 0.857 ± 0.089 | 0.907 ± 0.043 | 0.943 ± 0.024 |
| Cc1nc(N)sc1-c1ccnc(Nc2ccc(N3CCOCC3)cc2)n1 | 0.898 ± 0.061 | 0.913 ± 0.011 | 0.797 ± 0.1 | 0.72 ± 0.083 |
| N#C/C(=C/c1ccc(O)c(O)c1)C(=O)NCc1ccccc1 [AG-490; Tyrphostin AG 490] | 0.914 ± 0.15 | 0.861 ± 0.1 | 0.879 ± 0.15 | 0.873 ± 0.11 |
| Cc1ccc(-n2nc(C(C)(C)C)cc2NC(=O)Nc2ccc(OCCN3CCOCC3)c3ccccc23)cc1 | 1.13 ± 0.13 | 0.937 ± 0.18 | 1.32 ± 0.064 | 1.13 ± 0.23 |
| CC[C@H](CO)Nc1nc(NCc2ccccc2)c2ncn(C(C)C)c2n1 [ROSCOVITINE; Roscovitine(CYC202); Roscovitine] | 0.929 ± 0.16 | 0.873 ± 0.12 | 0.963 ± 0.063 | 0.902 ± 0.088 |
| CS(=O)(=O)c1ccc(C(=O)Nc2ccc(Cl)c(-c3ccccn3)c2)c(Cl)c1 [Vismodegib] | 0.993 ± 0.058 | 0.952 ± 0.12 | 1.05 ± 0.14 | 1.03 ± 0.074 |
| C=CC(=O)N1CCC[C@@H](n2nc(-c3ccc(Oc4ccccc4)cc3)c3c(N)ncnc32)C1 | 0.769 ± 0.14 | 0.718 ± 0.11 | 0.429 ± 0.02 | 0.41 ± 0.048 |
